Data from PubChem BioAssay (Tox21).
Results filed as inconclusive are left out. Calls of active or inactive are those of the source. Unless noted, the call rests on the fitted dose curve; in most records, active means well fitted curve in the direction sought with a large enough effect in the repeat runs; inconclusive means weak or mixed curves; inactive means no such curve, though single readings can be large; an effect the other way counts as inactive or inconclusive.

Tests used:
[1] = target: Aryl hydrocarbon receptor (Homo sapiens) (UniProt P35869); test: qHTS assay to identify small molecule that activate the aryl hydrocarbon receptor (AhR) signaling pathway (AID 743085);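 further: HG2L7.5c1 human HepG2 liver cells with stably integrated DRE-driven firefly reporter; series mostly up to about 70 µM; nearly all actives have a fitted effect of over 15% in size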
Summary of the method: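 HepG2 cells stably carrying a 20-DRE firefly luciferase reporter (HG2L7.5c1) treated with compound for 24 hr at 37C. Luciferase read by ONE-Glo luminescence, with CellTiter-Fluor viability read first.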

[2] = qHTS assay to identify small molecule that activate the aryl hydrocarbon receptor (AhR) signaling pathway - cell viability counter screen (AID 743086);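 further: HepG2 liver cells carrying the AhR DRE luciferase reporter; series mostly up to about 70 µM; nearly all actives have a fitted effect of over 45% in size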
Summary of the method: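 HepG2-AhR-luc (HG2L7.5c1) cells, 4000/well, treated 24 h at 37 C with compound; viability measured as CellTiter-Fluor fluorescence after 30 min in the same wells as the luciferase read.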

[3] = target: Peroxisome proliferator-activated receptor gamma (Homo sapiens) (UniProt P37231); test: qHTS assay to identify small molecule agonists of the peroxisome proliferator-activated receptor gamma (PPARg) signaling pathway (AID 743094; active means well fitted activation curve with a large enough effect in the signal ratio in the repeat runs, not every such curve was filed as active; the % refers to the signal ratio)
Summary of the method: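 Compounds dissolved in DMSO were added to PPARg UAS-bla HEK293H cells for 17 h at 37C, and reporter expression was quantified by fluorescence intensity after 1 h with LiveBLAzer B/G FRET substrate.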

[4] = qHTS assay to identify small molecule antagonists of the peroxisome proliferator-activated receptor gamma (PPARg) signaling pathway - cell viability counter screen (AID 743194); further: nearly all actives have a fitted effect of over 55% in size
Summary of the method: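 Cytotoxicity counter screen in PPARg-bla HEK293H cells, same wells as reporter assay. Compounds plus 50 nM rosiglitazone (final) for 17 h at 37 C, then viability read by CellTiter-Glo luminescence.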

[5] = qHTS assay for small molecule agonists of the antioxidant response element (ARE) signaling pathway (AID 743202; active means well fitted activation curve with a large enough effect in the signal ratio in the repeat runs, not every such curve was filed as active; the % refers to the signal ratio)
Summary of the method: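 Agonist mode reporter screen: HepG2 cells with ARE-controlled beta-lactamase are incubated with test compounds for 16 h at 37 C, and beta-lactamase activity is measured as fluorescence of cleaved B/G FRET substrate.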

[6] = qHTS assay for small molecule agonists of the antioxidant response element (ARE) signaling pathway - cell viability counter screen (AID 743203; calls by dose curve; further: nearly all actives have a fitted effect of over 55% in size)
Summary of the method: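 Following 16 hrs of compound treatment at 37C, HepG2 cells with an ARE-controlled beta-lactamase gene were lysed with CellTiter-Glo. Luminescence was read after 30 min at room temperature.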

[7] = qHTS assay for small molecule activators of the heat shock response signaling pathway - cell viability counter screen (AID 743209); further: nearly all actives have a fitted effect of over 50% in size
Summary of the method: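 Readout: CellTiter-Glo luminescence, 30 min at room temperature. System: HSE-bla HeLa cells, 1500/well, plated overnight. Treatment: compounds in DMSO, 5 h at 37 C.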

[8] = qHTS assay to identify small molecule agonists of the peroxisome proliferator-activated receptor delta (PPARd) signaling pathway - cell viability counter screen (AID 743211); further: nearly all actives have a fitted effect of over 55% in size
Summary of the method: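 PPARd-bla HEK293H cells (3000/well) were pre-incubated 5 h at 37 C, then exposed to compound for 17 h at 37 C. After 2 h with LiveBLAzer substrate, CellTiter-Glo was added to the same wells; luminescence read after 30 min at room temperature.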

[9] = target: Peroxisome proliferator-activated receptor delta (Homo sapiens) (UniProt Q03181); test: qHTS assay to identify small molecule agonists of the peroxisome proliferator-activated receptor delta (PPARd) signaling pathway (AID 743212; calls by dose curve)
Summary of the method: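 Quantitative high-throughput agonist screen in a HEK293H beta-lactamase reporter line under UAS control. Compounds in DMSO, at 37 C. Fluorescence read after 2 h with FRET substrate at room temperature.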

[10] = qHTS assay to identify small molecule antagonists of the peroxisome proliferator-activated receptor delta (PPARd) signaling pathway - cell viability counter screen (AID 743213); further: nearly all actives have a fitted effect of over 50% in size
Summary of the method: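 PPARd-bla HEK293H cells (3000/well) got compound plus 300 nM L165041 agonist for 17 h at 37 C. Viability in the same wells came from CellTiter-Glo luminescence after 30 min at room temperature.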

[11] = qHTS assay to identify small molecule agonists of the farnesoid-X-receptor (FXR) signaling pathway - cell viability counter screen (AID 743218); further: nearly all actives have a fitted effect of over 45% in size
Summary of the method: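 Parallel cytotoxicity test: compound-treated (16 h, 37 C) HEK 293T FXR-bla reporter cells were lysed with CellTiter-Glo and luminescence recorded.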

[12] = target: Bile acid receptor (Homo sapiens) (UniProt Q96RI1); test: qHTS assay to identify small molecule agonists of the farnesoid-X-receptor (FXR) signaling pathway (AID 743220; active means well fitted activation curve with a large enough effect in the signal ratio in the repeat runs, not every such curve was filed as active; the % refers to the signal ratio)
Summary of the method: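 Beta-lactamase reporter under UAS control in GeneBLAzer FXR HEK 293T cells (5000/well) measured with LiveBLAzer FRET substrate after 2 h at room temperature. Compound exposure lasted 16 h at 37C.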

[13] = qHTS assay to identify small molecule antagonists of the farnesoid-X-receptor (FXR) signaling pathway - cell viability counter screen (AID 743221; active means well fitted cell-killing curve with a large enough effect in the repeat runs, not every such curve was filed as active; further: nearly all actives have a fitted effect of over 50% in size)
Summary of the method: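 GeneBLAzer FXR-UAS-bla HEK 293T cells, compound plus chenodeoxycholic acid (50 uM final), 16 h at 37 C. CellTiter-Glo added to the same wells after the beta-lactamase read; luminescence read after 30 min at room temperature as viability.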

[14] = target: Vitamin D3 receptor (Homo sapiens) (UniProt P11473); test: qHTS assay to identify small molecule agonists of the vitamin D receptor (VDR) signaling pathway (AID 743222; calls by dose curve)
Summary of the method: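 In VDR-bla cells, compound-induced beta-lactamase expression is quantified by FRET substrate fluorescence. Treatment lasts 16 h at 37C; substrate develops 2 h at room temperature.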

[15] = target: Vitamin D3 receptor (Homo sapiens) (UniProt P11473); test: qHTS assay to identify small molecule antagonists of the vitamin D receptor (VDR) signaling pathway (AID 743223; active means well fitted inhibition curve with a large enough effect in the signal ratio in the repeat runs, not every such curve was filed as active; the % refers to the signal ratio)
Summary of the method: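 VDR-bla cells were treated with compound plus 3 nM final 1alpha,25-dihydroxyvitamin D3 for 16 h at 37C. Beta-lactamase reporter read by B/G FRET substrate fluorescence after 2 h at room temperature. qHTS format.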

[16] = qHTS assay to identify small molecule agonists of the vitamin D receptor (VDR) signaling pathway - cell viability counter screen (AID 743224); further: series mostly up to about 63 µM; nearly all actives have a fitted effect of over 50% in size
Summary of the method: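 Plated VDR-bla cells (4 h, 37C) received compound, incubated 16 h, then LiveBLAzer substrate 2 h RT; CellTiter-Glo added afterwards, luminescence read at 30 min.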

[17] = target: Peroxisome proliferator-activated receptor gamma (Homo sapiens) (UniProt P37231); test: qHTS assay to identify small molecule antagonists of the peroxisome proliferator-activated receptor gamma (PPARg) signaling pathway (AID 743191; calls by dose curve; further: series mostly up to about 63 µM; nearly all actives have a fitted effect of over 30% in size)
Summary of the method: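 GeneBLAzer PPARg UAS-bla HEK293H cells, 5 h post-plating, exposed to compounds 17 h at 37C. LiveBLAzer B/G FRET substrate added for 1 h at room temperature; beta-lactamase reporter read by fluorescence intensity.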

[18] = qHTS assay for small molecule activators of the heat shock response signaling pathway (AID 743210; active means well fitted activation curve with a large enough effect in the signal ratio in the repeat runs, with a control signal flat, not every such curve was filed as active; the % refers to the signal ratio;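 further: HeLa cells with beta-lactamase reporter driven by heat shock elements; series mostly up to about 63 µM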)
Summary of the method: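 Quantitative high-throughput format using an engineered HeLa line in which heat shock response elements drive beta-lactamase; after 5 h with compound, cells received a B/G FRET substrate and fluorescence was read.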

[19] = target: Peroxisome proliferator-activated receptor delta (Homo sapiens) (UniProt Q03181); test: qHTS assay to identify small molecule antagonists of the peroxisome proliferator-activated receptor delta (PPARd) signaling pathway (AID 743215; active means well fitted inhibition curve with a large enough effect in the signal ratio in the repeat runs, not every such curve was filed as active; the % refers to the signal ratio;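 further: cells stimulated with agonist L165041 at 300 nM final during compound exposure; series mostly up to about 62 µM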)
Summary of the method: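 HEK293H UAS-bla, PPARd; agonist L165041 300 nM final with cpd in DMSO; 37 C 17 h; FRET substrate, RT 2 h; fluorescence intensity.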

[20] = target: Bile acid receptor (Homo sapiens) (UniProt Q96RI1); test: qHTS assay to identify small molecule antagonists of the farnesoid-X-receptor (FXR) signaling pathway (AID 743217; active means well fitted inhibition curve with a large enough effect in the signal ratio in the repeat runs, not every such curve was filed as active; the % refers to the signal ratio)
Summary of the method: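 GeneBLAzer FXR-UAS-bla HEK 293T, CDCA-stimulated (50 uM final). Compound treatment 16 h, 37 °C. Detection: beta-lactamase cleavage of B/G FRET substrate, fluorescence.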

Measured: Potency

Chain of Peroxisome proliferator-activated receptor gamma (Homo sapiens) (P37231 whole entry, looked up): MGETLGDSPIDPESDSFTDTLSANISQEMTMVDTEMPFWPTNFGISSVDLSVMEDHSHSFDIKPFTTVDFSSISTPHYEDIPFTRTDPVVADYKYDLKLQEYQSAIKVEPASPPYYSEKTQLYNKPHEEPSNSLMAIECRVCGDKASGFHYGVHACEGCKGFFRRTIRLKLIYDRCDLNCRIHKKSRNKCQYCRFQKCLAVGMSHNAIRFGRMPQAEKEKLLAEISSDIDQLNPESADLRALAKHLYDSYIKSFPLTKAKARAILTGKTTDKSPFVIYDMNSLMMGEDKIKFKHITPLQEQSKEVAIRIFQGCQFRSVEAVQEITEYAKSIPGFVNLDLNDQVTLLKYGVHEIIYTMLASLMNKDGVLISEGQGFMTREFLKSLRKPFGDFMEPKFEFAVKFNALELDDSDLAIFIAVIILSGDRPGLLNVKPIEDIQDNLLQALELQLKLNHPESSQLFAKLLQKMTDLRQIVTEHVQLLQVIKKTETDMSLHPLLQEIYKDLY
Chain of Peroxisome proliferator-activated receptor delta (Homo sapiens) (Q03181 whole entry, looked up): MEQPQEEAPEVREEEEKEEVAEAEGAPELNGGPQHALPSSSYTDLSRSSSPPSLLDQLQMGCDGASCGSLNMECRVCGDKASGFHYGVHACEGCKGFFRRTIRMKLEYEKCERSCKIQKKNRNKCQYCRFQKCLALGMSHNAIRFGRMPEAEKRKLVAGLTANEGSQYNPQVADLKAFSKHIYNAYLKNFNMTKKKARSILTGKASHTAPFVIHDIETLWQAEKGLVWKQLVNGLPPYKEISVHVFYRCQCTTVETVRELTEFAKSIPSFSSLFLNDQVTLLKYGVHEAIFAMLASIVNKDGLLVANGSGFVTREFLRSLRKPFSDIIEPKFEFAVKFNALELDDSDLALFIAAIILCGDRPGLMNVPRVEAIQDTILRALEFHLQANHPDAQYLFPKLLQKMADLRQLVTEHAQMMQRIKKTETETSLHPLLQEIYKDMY
Chain of Aryl hydrocarbon receptor (Homo sapiens) (P35869 whole entry, looked up): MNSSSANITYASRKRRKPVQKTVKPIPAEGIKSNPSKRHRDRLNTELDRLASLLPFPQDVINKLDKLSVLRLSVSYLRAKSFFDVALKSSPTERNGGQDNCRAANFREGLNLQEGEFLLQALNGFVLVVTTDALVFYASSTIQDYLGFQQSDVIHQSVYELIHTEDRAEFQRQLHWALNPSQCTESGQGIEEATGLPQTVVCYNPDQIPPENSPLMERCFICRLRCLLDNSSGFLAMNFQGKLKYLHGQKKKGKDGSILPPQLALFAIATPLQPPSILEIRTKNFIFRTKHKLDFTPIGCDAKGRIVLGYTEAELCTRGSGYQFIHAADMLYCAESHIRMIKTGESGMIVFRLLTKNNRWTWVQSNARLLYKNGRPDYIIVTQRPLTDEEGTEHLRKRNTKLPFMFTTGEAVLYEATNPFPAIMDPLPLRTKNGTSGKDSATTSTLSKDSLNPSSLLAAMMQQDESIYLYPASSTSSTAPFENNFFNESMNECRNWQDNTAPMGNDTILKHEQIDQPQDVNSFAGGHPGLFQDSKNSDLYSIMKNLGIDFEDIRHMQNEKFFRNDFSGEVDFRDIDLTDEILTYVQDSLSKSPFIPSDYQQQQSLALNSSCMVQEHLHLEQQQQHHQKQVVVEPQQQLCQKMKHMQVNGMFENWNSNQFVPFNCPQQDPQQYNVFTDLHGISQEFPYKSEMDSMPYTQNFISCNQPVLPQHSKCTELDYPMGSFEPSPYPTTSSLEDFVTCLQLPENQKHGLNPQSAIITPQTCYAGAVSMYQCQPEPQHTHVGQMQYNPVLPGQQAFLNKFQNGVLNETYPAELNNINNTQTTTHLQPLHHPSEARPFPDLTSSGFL
Chain of Vitamin D3 receptor (Homo sapiens) (P11473 whole entry, looked up): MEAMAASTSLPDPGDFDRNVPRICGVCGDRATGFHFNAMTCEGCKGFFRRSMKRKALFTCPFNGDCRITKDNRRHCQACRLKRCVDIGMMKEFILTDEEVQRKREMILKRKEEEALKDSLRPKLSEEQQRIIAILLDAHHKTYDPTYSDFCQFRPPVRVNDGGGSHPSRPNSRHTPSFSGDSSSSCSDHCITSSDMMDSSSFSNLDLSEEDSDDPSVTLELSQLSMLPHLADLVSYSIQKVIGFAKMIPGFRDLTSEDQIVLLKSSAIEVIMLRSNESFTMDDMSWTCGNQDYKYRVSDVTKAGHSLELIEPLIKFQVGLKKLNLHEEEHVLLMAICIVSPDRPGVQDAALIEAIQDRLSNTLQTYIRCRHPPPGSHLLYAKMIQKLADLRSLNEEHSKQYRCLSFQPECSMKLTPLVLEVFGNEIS
Chain of Bile acid receptor (Homo sapiens) (Q96RI1 whole entry, looked up): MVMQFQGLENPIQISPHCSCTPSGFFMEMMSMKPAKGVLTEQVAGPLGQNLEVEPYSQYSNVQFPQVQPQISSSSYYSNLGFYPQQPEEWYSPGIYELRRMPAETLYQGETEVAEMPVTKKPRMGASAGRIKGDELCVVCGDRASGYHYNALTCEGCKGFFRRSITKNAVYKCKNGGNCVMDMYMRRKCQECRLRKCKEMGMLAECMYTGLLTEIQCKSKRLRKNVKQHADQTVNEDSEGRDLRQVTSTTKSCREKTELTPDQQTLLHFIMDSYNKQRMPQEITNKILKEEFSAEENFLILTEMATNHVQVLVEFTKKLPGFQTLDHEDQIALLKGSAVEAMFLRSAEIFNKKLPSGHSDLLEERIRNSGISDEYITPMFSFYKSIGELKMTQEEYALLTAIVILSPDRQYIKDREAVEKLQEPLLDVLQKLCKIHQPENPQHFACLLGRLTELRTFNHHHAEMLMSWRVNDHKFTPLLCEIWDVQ

CC(C)[C@H]1CC[C@H](C)C[C@@H]1O
not listed: [17] | [18] | [19] | [20]
inactive: all other assays above

CCCCCCCCCCOC(C)=O
not listed: [4] | [5] | [11] | [12] | [14] | [20]
inactive: all other assays above

CCO
not listed: [4] | [10] | [14] | [15] | [19]
inactive: all other assays above

C/C=C(\C)C(=O)OCCc1ccccc1
not listed: [14] | [15] | [17] | [20]
inactive: all other assays above

O=[N+]([O-])c1c(Cl)cc(Cl)cc1Cl
not listed: [7] | [11] | [12] | [14] | [17] | [18] | [20]
inactive: all other assays above

OCC1CCC(CO)CC1 (centres undefined)
not listed: [11] | [17]
inactive: all other assays above

O=NN(CCCl)C(=O)NC1CCCCC1
not listed: [14] | [15] | [17] | [20]
inactive: all other assays above

CCCCCCCCCOC(=O)c1ccccc1C(=O)OCCCCCCCCC
not listed: [11] | [15] | [17] | [18]
inactive: all other assays above

CC(CO)(CO)CO
not listed: [7] | [12] | [17] | [19] | [20]
inactive: all other assays above

C=CCOC(=O)CCCCCC
not listed: [12] | [13] | [14] | [17] | [19] | [20]
inactive: all other assays above

Cn1c(=O)c2[nH]c(Br)nc2n(C)c1=O
not listed: [11] | [12] | [17] | [20]
inactive: all other assays above

O=C1CCCCO1
not listed: [12] | [17] | [20]
inactive: all other assays above

CC(=O)Nc1ccc(OC(=O)c2ccccc2OC(C)=O)cc1
not listed: [4] | [5] | [12] | [20]
inactive: all other assays above

C=C(C)c1cccc(C(C)(C)N=C=O)c1
not listed: [4] | [7] | [9] | [12] | [18] | [19] | [20]
inactive: all other assays above

CCOCCOCC
not listed: [15] | [17] | [20]
inactive: all other assays above

CC(=O)OCC(=O)Nc1cc(C#N)cc(NC(=O)COC(C)=O)c1Cl
not listed: [9] | [10] | [11] | [12] | [17] | [19] | [20]
inactive: all other assays above

Cc1c(NC(=O)c2cccnc2)c(=O)n(-c2ccccc2)n1C
not listed: [4] | [11] | [18] | [20]
inactive: all other assays above

CN(C)C(C)(C)CO
not listed: [17] | [20]
inactive: all other assays above
